From PubChem BioAssay (NCI)
About 79,000 compounds went through this panel and 15% of them were active in at least one assay; those are over-represented in the sample as a whole. A number with no mark means an inactive call. The source made the active and inactive calls. No stated cut-off is given here; in the data, active means growth inhibition above about 70%; inactive means the rest.

Key:
[1] = NCI Yeast Anticancer Drug Screen. Data for the rad50 strain (AID 155);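 further: 0% = growth of vehicle-only cultures of the same strain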; settings: S. cerevisiae rad50 strain growth inhibition; at 50.0 µM; stronger effect = higher value
Method in brief: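 Relative growth inhibition (compound vs vehicle) was measured in yeast with a defined repair-gene alteration.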

[2] = NCI Yeast Anticancer Drug Screen. Data for the mec2-1 strain (AID 157); settings: S. cerevisiae mec2-1 strain, at 50.0 µM, stronger effect = higher value
Method in brief: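 Vehicle-treated cultures served as reference for growth inhibition of compound-exposed mec2-1 yeast.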

[3] = NCI Yeast Anticancer Drug Screen. Data for the sgs1 mgt1 strain (AID 161);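 further: 0% = growth of cultures given vehicle only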; settings: S. cerevisiae sgs1 mgt1 strain, at 50.0 µM, stronger effect = higher value
Method in brief: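 Test agents were incubated with a DNA-repair-mutant yeast strain. Growth was then read and compared against vehicle-treated controls.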

[4] = NCI Yeast Anticancer Drug Screen. Data for the cln2 rad14 strain (AID 165);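 further: 0% = growth equal to vehicle treated cultures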; settings: S. cerevisiae cln2 rad14 strain, at 50.0 µM, stronger effect = higher value
Method in brief: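 Each compound was tested on cln2 rad14 yeast. Inhibition of growth was calculated against vehicle-exposed controls.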

[5] = NCI Yeast Anticancer Drug Screen. Data for the bub3 strain (AID 167); settings: S. cerevisiae bub3 mutant strain, at 50.0 µM, stronger effect = higher value
Method in brief: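 Screening used yeast with an engineered genetic alteration affecting cell cycle control. Compound-exposed cultures were compared with vehicle cultures, and reduced growth was taken as inhibition.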

[6] = NCI Yeast Anticancer Drug Screen. Data for the mlh1 rad18 strain (AID 175); settings: S. cerevisiae mlh1 rad18 strain growth inhibition; at 50.0 µM; stronger effect = higher value
Method in brief: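 Vehicle-treated cultures served as the reference for growth inhibition in a yeast strain carrying DNA damage repair alterations exposed to each compound.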

| SMILES | growth inhibition [1] [%] | growth inhibition [2] [%] | growth inhibition [3] | growth inhibition [4] [%] | growth inhibition [5] | growth inhibition [6] |
| --- | --- | --- | --- | --- | --- | --- |
| Cn1c(=O)c2[nH]c(Cl)nc2n(C)c1=O | 9.6 | -23.6 | 6.7% | -3.8 | -16.6% | -8.55% |
| CC(C)(C)C1CCC(C(=O)c2ccccc2)CC1 (stereo unspecified) | -7.75 | -4.05 | -0.75% | -45.3 | -28.6% | 1.7% |
| O=C(CCCC(=O)N/N=C/c1cc(Cl)ccc1[N+](=O)[O-])N/N=C\c1cc(Cl)ccc1[N+](=O)[O-] | 20.7 | 12.1 | 11.1% | 10.7 | -1.9% | 7% |
| CCOc1ccc2nc(SCCl)sc2c1 | 6.1 | -2.7 | 7.65% | -14.9 | -35.1% | 2.8% |
| Cc1cc2c(cc1[N+](=O)[O-])OCCO2 | 11.3 | 3.9 | 4.55% | -15.5 | -3.25% | 8.55% |
| C/C(=N/NC(=O)C1CCCO1)c1ccc(C)cc1 (stereo unspecified) | 0.95 | -6.5 | -4.75% | -92 | -6.5% | -28.9% |
| O=C1CCSSCCC(=O)Nc2ccccc2N1 | -36.4 | -42.5 | -14.8% | -9.55 | -18.1% | -15.6% |
| O=C(NCCc1ccccc1)c1ccc2ccccc2n1 | 65.3 | 53.3 | 63.7% | 52.1 | 87.5% (active) | 84.5% (active) |
| COc1ccc2nc(C(C)(O)c3ccccc3)ccc2c1 (stereo unspecified) | -1.6 | -8.15 | 6% | -6.85 | 2.65% | -29.1% |
| ICC1OCOC2C(CI)OCOC12 (stereo unspecified) | 5.1 | 1.3 | -5.3% | -1.8 | 4.75% | 9.5% |
| Cc1cc(C(=O)O)cc(C)c1N(C)Cc1cnc2nc(N)nc(N)c2n1 | 5.6 | -11.8 | 0.25% | 20.7 | 17.4% | -5% |
| CC(=O)Nc1ccc(S(=O)(=O)N/N=C\CC(C)C)cc1 | -19.4 | -14.2 | -26.2% | -6.95 | -46% | -27.2% |
| CCOC(NCc1ccc(OC)c(OC)c1)OCC | 3.6 | -11.8 | 6.45% | 3.55 | 17.1% | 11.3% |
| CC1(C)CC(O)CC(C)(C)N1.CC1(C)CC(O)CC(C)(C)N1.CC1(C)CC(O)CC(C)(C)N1.CC1(C)CC(O)CC(C)(C)N1.Cl.[Ti] | -2.95 | -4.45 | 12.9% | 17.8 | 26.1% | 10.5% |
| COc1ccc(C(O)c2ccccc2C(=O)Nc2ccccc2)cc1 (stereo unspecified) | -4.95 | -9.7 | -18.2% | -21.9 | -3.35% | -3.9% |
| CCC(=O)[C@@]1(OC(C)=O)CC[C@H]2[C@@H]3CCC4=CC(=O)CC[C@]4(C)[C@H]3CC[C@@]21C | 28.1 | 17.5 | 30.9% | 36.7 | 26.9% | 16% |
| CCOC(=O)c1c(NCc2ccccc2)n(-c2ccccc2)c(=S)n(-c2ccccc2)c1=O | 17.1 | -6.8 | 0.6% | 32.1 | 14.8% | 53% |
| Cn1c2c(F)cccc2c(=O)c2c(O)cc3c(c21)C=CC(C)(C)O3 | -24.6 | -22.2 | -27.4% | -17.9 | -18.6% | -19.7% |
| COc1c2c(cc3c1[C@@H]1Oc4c(ccc(O)c4CC=C(C)C)[C@@H]1CO3)OC(C)(C)C=C2 | 45.5 | 52.7 | 36.9% | 55.2 | 44.5% | 41.4% |
| COc1ccccc1Oc1ccccc1 | -20.7 | -61.3 | -8.6% | 13.6 | -34% | 20.8% |
| CCc1ccc(NC(=O)Nc2ccc(Cl)cc2)cc1 | -3.2 | 7.75 | -8.65% | -16.9 | -0.8% | -12.6% |

| SMILES | growth inhibition [1] [%] | growth inhibition [2] [%] | growth inhibition [3] | growth inhibition [4] [%] | growth inhibition [5] | growth inhibition [6] |
| --- | --- | --- | --- | --- | --- | --- |
| COC(=O)c1cc(-c2cccc3ccccc23)[nH]c(=O)c1C#N | 8.85 | 0.35 | 17.6% | 18.7 | -6.6% | 21.9% |
| C=CC1(c2ccc(Cl)c(Cl)c2)OCCO1 | -11.3 | 15.8 | 15% | -6.5 | 9.55% | 25.4% |
| CN(C)C(=O)Nc1cccc(OS(=O)(=O)N(C)C)c1 | 5.4 | 26.1 | 23.2% | -18.6 | 22.9% | 12.6% |
| CN(C)c1ccc2c(SCC(=O)OCC(=O)C3(O)CCC4C5CCC6=CC(=O)C=CC6(C)C5C(O)CC43C)c3ccc(N(C)C)cc3nc2c1 (stereo unspecified) | 42.6 | 45.4 | 57.2% | 60 | 42.2% | 60.9% |
| CC(C)/C(Cl)=N/OC(=O)Nc1ccc(Br)cc1 | 34.6 | 47.5 | 90.5% (active) | 24.1 | 69.3% | 81.8% (active) |
| CCCC(C)C(SC(CC)C(N)=O)C(=O)O (stereo unspecified) | -3.5 | -5.15 | 5.1% | -12.8 | 10.5% | -9.15% |
| Cc1ccc2c3c1CCCN3CCC2 | 3.45 | -3.85 | 15.6% | 61.9 | -0.55% | 8.95% |
| O=S(=O)(c1ccccc1)N1CN(S(=O)(=O)c2ccccc2)CN(S(=O)(=O)c2ccccc2)C1 | 0.95 | -9.35 | 19.5% | 10.6 | 17.9% | 6.35% |
| N#Cc1[nH]cnc1N | -6.95 | -5.95 | -11.3% | -37.5 | 7.15% | 4.3% |
| CCOP(=O)(OCC)/C(C#N)=C/c1ccc(N(C)C)cc1 | 16.3 | -9.2 | 12.4% | 9.8 | -13.9% | 5.8% |
| O=C1CN(C2CCCCC2)CC(=O)N2C(c3ccccc3)CCCN12 (stereo unspecified) | 3.3 | -5.4 | 14.7% | 11.8 | 0.55% | -1.85% |
| CC(=O)Nn1cnc(C(=N)C#N)c1N | -27.1 | -6.15 | -6.15% | 11.8 | -0.75% | -2.95% |
| Cc1c[n+]([O-])n(-c2ccccc2)n1 | 4.65 | -4.9 | 0.7% | -38.7 | 11.6% | -4.8% |
| COc1cccc(C2NC(=O)c3c(n[nH]c3N)S2)c1O (stereo unspecified) | -14.8 | -43.4 | -10.5% | -6.55 | 5.85% | -40.1% |
| COc1cc2c(c3oc(=O)cc(CCC(=O)O)c13)C1CC(=O)OC1O2 (stereo unspecified) | 3.75 | -16.6 | -9.15% | 1 | -10.7% | 10.8% |
| CN1C/C(=C\C=C\c2ccccc2)C(=O)/C(=C/C=C/c2ccccc2)C1 | 66.7 | 16.9 | 14.8% | 11.8 | 11.2% | 0.2% |
| CCCCCP(=O)(CCCCC)C1CCCC1 | -0.6 | 11.2 | -2.3% | 1.75 | 49.1% | -0.65% |
| O=[N+]([O-])c1ccc(NCn2c(=S)sc3ccccc32)cc1 | 13.7 | -27 | 11.4% | 2.15 | 2.8% | 3.6% |
| CCc1ccc(NC(=O)c2ccc(C(=O)Nc3ccc(CC)cc3)cc2)cc1 | 3.2 | 6.6 | 8.4% | 14.1 | 13.4% | 5.1% |
| COc1ccc(-c2c3c([nH]c(=S)c2C#N)CCC3)cc1 | 8.65 | 4.5 | 33% | 22.7 | 28.7% | 34.4% |
